Laboratory results taken from PubChem BioAssay (NCI).
About 79,000 compounds went through this panel and 15% of them were active in at least one assay; those are over-represented in the sample as a whole. Values without a mark were called inactive. Active and inactive are the calls of the source. Rule as the data show it: active = growth inhibition above about 70%; inactive = the rest.

Assays:
[1] = NCI Yeast Anticancer Drug Screen. Data for the rad50 strain (AID 155);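 also: 0% = growth of vehicle-only cultures of the same strain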; conditions: S. cerevisiae rad50 strain growth inhibition, active compounds read high
Method in brief: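 Yeast carrying a defined DNA repair defect were exposed to test compounds, and growth was compared with vehicle-treated controls to give percent inhibition.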

[2] = NCI Yeast Anticancer Drug Screen. Data for the mec2-1 strain (AID 157); conditions: S. cerevisiae mec2-1 strain, active compounds read high
Method in brief: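 Test agents were screened against the mec2-1 yeast strain, with defined DNA repair or cell cycle alteration. Growth was scored as inhibition against vehicle-only controls.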

[3] = NCI Yeast Anticancer Drug Screen. Data for the sgs1 mgt1 strain (AID 161);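 also: 0% = growth of cultures given vehicle only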; conditions: S. cerevisiae sgs1 mgt1 strain, active compounds read high
Method in brief: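 Test agents were incubated with a DNA-repair-mutant yeast strain. Growth was then read and compared against vehicle-treated controls.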

[4] = NCI Yeast Anticancer Drug Screen. Data for the cln2 rad14 strain (AID 165);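 also: 0% = growth equal to vehicle treated cultures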; conditions: S. cerevisiae cln2 rad14 strain, active compounds read high
Method in brief: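 Growth of compound-exposed yeast (cln2 rad14 genotype) measured and expressed as inhibition relative to vehicle.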

[5] = NCI Yeast Anticancer Drug Screen. Data for the bub3 strain (AID 167); conditions: S. cerevisiae bub3 mutant strain, active compounds read high
Method in brief: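 Compounds were applied to a genetically altered yeast strain carrying a cell-cycle control defect. Growth inhibition was scored against vehicle-treated controls.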

[6] = NCI Yeast Anticancer Drug Screen. Data for the mlh1 rad18 strain (AID 175); conditions: S. cerevisiae mlh1 rad18 strain growth inhibition, active compounds read high
Method in brief: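 In this whole-cell yeast screen, a strain with altered DNA damage repair is challenged with compound, and its growth is measured against matched vehicle-treated controls.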

[7] = at 5.0 µM (retest, dose inferred, filed as 0.5)
[8] = at 50.0 µM (retest, dose inferred, filed as 5.0)

SMILES	growth inhibition [1, 7]	growth inhibition [1, 8]	growth inhibition ([1]; at 50.0 µM)	growth inhibition [2, 7]	growth inhibition [2, 8]	growth inhibition ([2]; at 50.0 µM)	growth inhibition [3, 7] [%]	growth inhibition [3, 8]	growth inhibition ([3]; at 50.0 µM)	growth inhibition [4, 7]	growth inhibition [4, 8]	growth inhibition ([4]; at 50.0 µM)	growth inhibition [5, 7]	growth inhibition [5, 8]	growth inhibition ([5]; at 50.0 µM)	growth inhibition [6, 7] [%]	growth inhibition [6, 8]	growth inhibition ([6]; at 50.0 µM)
NNc1cc(Cl)ccc1Cl	73% (active)	93% (active)	90.7% (active)	91% (active)	99% (active)	91.8% (active)	57	98% (active)	94% (active)	80% (active)	98% (active)	91.8% (active)	89% (active)	99% (active)	91.5% (active)	55	100% (active)	90.7% (active)
CN(CCCN(CCO)CCO)C1CC(C)(C)N(O)C(C)(C)C1	16%	-4%	-4.5%	-1%	3%	-9.7%	7	10%	-3.5%	-2%	5%	14.7%	-3%	2%	-8.9%	1	9%	7.2%
Cc1cccc(/C=N/Nc2cc(C)nc3ccccc23)n1	1%	2%	92.7% (active)	-3%	-3%	37.8%	-2	35%	53.6%	5%	40%	53.8%	2%	7%	19.7%	-1	34%	46.4%
COc1ccc2ccccc2c1Cc1c(OC)ccc2ccccc12	-2%	98% (active)	-11.7%	-2%	98% (active)	8.65%	-2	98% (active)	-2.7%	-15%	98% (active)	7.65%	-5%	98% (active)	-6.35%	0	98% (active)	9.35%
